Results taken from PubChem BioAssay (NCI).
About 79,000 compounds went through this panel and 15% of them were active in at least one assay; those are over-represented in the sample as a whole. Calls of active or inactive are those of the source. No stated cut-off is given here; in the data, active means growth inhibition above about 70%; inactive means the rest.

Assay: NCI Yeast Anticancer Drug Screen. Data for the rad50EPP+ strain (AID 151);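 further: 0% = growth of vehicle-treated control cultures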
Settings: S. cerevisiae rad50 mutant strain, at 33.0 µM, hits give high values
How it was run: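 Vehicle-normalised growth inhibition; rad50EPP+ yeast strain, altered in DNA damage repair, compound-treated.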

| Structure (SMILES) | growth inhibition |
| --- | --- |
| CC(CN(C)C)C(=O)/C=C/c1ccc(Cl)c(Cl)c1 (configuration not stated) | 61% (inactive) |
| C/C(=N/NC(=S)Nc1ccccc1C)c1ccccn1 | 14% (inactive) |
| O=C1/C(=C/c2ccc(Cl)c(Cl)c2)CNC/C1=C\c1ccc(Cl)c(Cl)c1 | 32% (inactive) |
| CC(C)OP(=O)(OC(C)C)C(=NCCO)NNc1ccc([N+](=O)[O-])cc1 | 93% (active) |
| N#CCC(=O)N/N=C(\c1ccccc1)C(c1ccccc1)C1(O)C(=O)Nc2c(Cl)ccc(Cl)c21 (configuration not stated) | 24% (inactive) |
| CC(C)(CN1CCCCC1)C(=O)CC(SCCS(=O)(=O)O)c1ccccc1 (configuration not stated) | -1% (inactive) |
| COC1=CCC23C(=O)C=CC(=O)C2(C1)C(=O)c1ccccc1C3=O (configuration not stated) | 30% (inactive) |
| CCCCN(CCCC)c1ccc(N=Nc2ccc(S(=O)(=O)O)cc2)cc1 | 84% (active) |
| c1ccc2nc3c(nc2c1)sc1ccccc13 | 94% (active) |
| O=C1c2ccccc2-c2ccc(N=Cc3ccccc3)cc21 | 87% (active) |
| CNC(=S)N/N=C(/C)CCC/C(C)=N/NC(=S)NC | 59% (inactive) |
| Nc1ccc(/C=C/c2ccc3cccnc3c2)cc1 | 34% (inactive) |
| CCOC(=O)Nc1ccc(C)c(NC(=O)OCC)c1 | 34% (inactive) |
| CCN(CC)CCNc1ccc2nc(C)n3c4ccc(OC)cc4c(=O)c1c23 | 17% (inactive) |
| O=C(c1cc(=O)c2ccc(O)cc2o1)c1ccc(Cl)cc1Cl | 94% (active) |
| O=C(Cc1ccccc1)NN1C(=O)C(Cl)C1c1cc(Br)cc(Br)c1O (configuration not stated) | 56% (inactive) |
| O=[N+]([O-])/C=C/c1cc2ccc3ccccc3c2[nH]1 | 93% (active) |
